Measurements: publication PMC11006913
Numbering of substitutions follows the chain as printed.

What was measured:
Experiment in all cases: PBM; 200 nM protein, PBS
Details in all cases: dsDNA, one strand shown
SHOX [1] = target: SHOX (Homo sapiens, UniProt O15266 103-189)
PAX4 [2] = target: T1, PAX4 (Homo sapiens, UniProt O43316 9-242, R200K)
T1 sequence: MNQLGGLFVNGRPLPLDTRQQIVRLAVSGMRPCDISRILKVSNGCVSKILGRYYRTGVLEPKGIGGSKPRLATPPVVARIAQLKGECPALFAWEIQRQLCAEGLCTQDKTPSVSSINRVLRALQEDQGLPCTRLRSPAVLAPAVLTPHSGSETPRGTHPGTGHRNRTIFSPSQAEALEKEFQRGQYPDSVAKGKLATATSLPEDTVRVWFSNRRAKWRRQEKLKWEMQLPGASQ

PAX4 [3] = target: T2, PAX4 (Homo sapiens, UniProt O43316 9-242)
T2 sequence: T1 sequence with K192R

MSX2 [4] = target: MSX2 (Homo sapiens, UniProt P35548 130-214, R199I)
Chain of MSX2 (Homo sapiens, UniProt P35548 130-214, R199I) (P35548 130-214 R199I): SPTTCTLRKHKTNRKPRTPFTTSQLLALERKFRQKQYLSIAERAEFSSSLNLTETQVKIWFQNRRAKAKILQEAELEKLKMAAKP

ALX1 [5] = target: ALX1 (Homo sapiens, UniProt Q15699 118-204, L144V)
Chain of ALX1 (Homo sapiens, UniProt Q15699 118-204, L144V) (Q15699 118-204 L144V): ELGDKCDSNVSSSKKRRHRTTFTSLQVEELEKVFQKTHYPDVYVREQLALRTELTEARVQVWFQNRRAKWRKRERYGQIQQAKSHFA

ALX3 [6] = target: ALX3 (Homo sapiens, UniProt O95076 139-225, N203Q)
Chain of ALX3 (Homo sapiens, UniProt O95076 139-225, N203Q) (O95076 139-225 N203Q): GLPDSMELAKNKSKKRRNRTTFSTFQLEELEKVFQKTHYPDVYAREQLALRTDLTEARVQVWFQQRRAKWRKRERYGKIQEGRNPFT

PAX4 [7] = target: T3, PAX4 (Homo sapiens, UniProt O43316 9-242, R200Q)
T3 sequence: T1 sequence with K192Q

SHOX [8] = target: SHOX (Homo sapiens, UniProt O15266 103-189, R173C)
Chain of SHOX (Homo sapiens, UniProt O15266 103-189, R173C) (O15266 103-189 R173C): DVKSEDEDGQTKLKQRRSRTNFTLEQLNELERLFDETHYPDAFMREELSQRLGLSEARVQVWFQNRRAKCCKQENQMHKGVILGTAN

ALX1 [9] = target: ALX1 (Homo sapiens, UniProt Q15699 118-204, L144R)
Chain of ALX1 (Homo sapiens, UniProt Q15699 118-204, L144R) (Q15699 118-204 L144R): as the sequence (Q15699 118-204 L144V) above, with V27R counted along it

PAX4 [10] = target: T4, PAX4 (Homo sapiens, UniProt O43316 9-242, F177V)
T4 sequence: T1 sequence with F169V, K192R

MSX2 [11] = target: MSX2 (Homo sapiens, UniProt P35548 130-214)
Chain of MSX2 (Homo sapiens, UniProt P35548 130-214) (P35548 130-214): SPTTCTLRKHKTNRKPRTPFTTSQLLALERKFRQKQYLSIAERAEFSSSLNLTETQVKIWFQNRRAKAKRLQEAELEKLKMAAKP

ALX3 [12] = target: ALX3 (Homo sapiens, UniProt O95076 139-225)
Chain of ALX3 (Homo sapiens, UniProt O95076 139-225) (O95076 139-225): as the sequence (O95076 139-225 N203Q) above, with Q65N counted along it

PAX4 [13] = target: T5, PAX4 (Homo sapiens, UniProt O43316 9-242, F177Y)
T5 sequence: T1 sequence with F169Y, K192R

ALX3 [14] = target: ALX3 (Homo sapiens, UniProt O95076 139-225, L168Q)
Chain of ALX3 (Homo sapiens, UniProt O95076 139-225, L168Q) (O95076 139-225 L168Q): as the sequence (O95076 139-225 N203Q) above, with L30Q, Q65N counted along it

ALX3 [15] = target: ALX3 (Homo sapiens, UniProt O95076 139-225, L168V)
Chain of ALX3 (Homo sapiens, UniProt O95076 139-225, L168V) (O95076 139-225 L168V): as the sequence (O95076 139-225 N203Q) above, with L30V, Q65N counted along it

MSX2 [16] = target: MSX2 (Homo sapiens, UniProt P35548 130-214, F161Y)
Chain of MSX2 (Homo sapiens, UniProt P35548 130-214, F161Y) (P35548 130-214 F161Y): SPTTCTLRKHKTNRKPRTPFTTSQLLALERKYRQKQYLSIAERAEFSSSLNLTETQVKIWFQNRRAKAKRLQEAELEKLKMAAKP

PAX4 [17] = target: T6, PAX4 (Homo sapiens, UniProt O43316 9-242, R227W)
T6 sequence: T1 sequence with K192R, R219W

ALX1 [18] = target: ALX1 (Homo sapiens, UniProt Q15699 118-204)
Chain of ALX1 (Homo sapiens, UniProt Q15699 118-204) (Q15699 118-204): as the sequence (Q15699 118-204 L144V) above, with V27L counted along it

ALX3 [19] = target: ALX3 (Homo sapiens, UniProt O95076 139-225, N203S)
Chain of ALX3 (Homo sapiens, UniProt O95076 139-225, N203S) (O95076 139-225 N203S): as the sequence (O95076 139-225 N203Q) above, with Q65S counted along it

PRRX1 [20] = target: PRRX1 (Homo sapiens, UniProt P54821 80-166, F113S)
Chain of PRRX1 (Homo sapiens, UniProt P54821 80-166, F113S) (P54821 80-166 F113S): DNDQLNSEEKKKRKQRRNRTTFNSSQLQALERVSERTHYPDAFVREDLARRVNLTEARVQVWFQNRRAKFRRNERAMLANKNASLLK

PRRX1 [21] = target: PRRX1 (Homo sapiens, UniProt P54821 80-166)
Chain of PRRX1 (Homo sapiens, UniProt P54821 80-166) (P54821 80-166): as the sequence (P54821 80-166 F113S) above, with S34F counted along it

HOXB9 [22] = target: HOXB9 (Homo sapiens, UniProt P17482 171-250)
Chain of HOXB9 (Homo sapiens, UniProt P17482 171-250) (P17482 171-250): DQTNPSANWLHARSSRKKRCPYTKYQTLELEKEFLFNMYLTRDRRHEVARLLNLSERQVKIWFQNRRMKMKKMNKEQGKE

HOXA7 [23] = target: HOXA7 (Homo sapiens, UniProt P31268 116-202)
Chain of HOXA7 (Homo sapiens, UniProt P31268 116-202) (P31268 116-202): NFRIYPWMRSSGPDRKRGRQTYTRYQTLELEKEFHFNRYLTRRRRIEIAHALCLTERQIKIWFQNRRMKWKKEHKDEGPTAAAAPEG

HOXA7 [24] = target: HOXA7 (Homo sapiens, UniProt P31268 116-202, W177C)
Chain of HOXA7 (Homo sapiens, UniProt P31268 116-202, W177C) (P31268 116-202 W177C): as the sequence (P31268 116-202) above, with W62C counted along it

HOXB9 [25] = target: HOXB9 (Homo sapiens, UniProt P17482 171-250, R186Q)
Chain of HOXB9 (Homo sapiens, UniProt P17482 171-250, R186Q) (P17482 171-250 R186Q): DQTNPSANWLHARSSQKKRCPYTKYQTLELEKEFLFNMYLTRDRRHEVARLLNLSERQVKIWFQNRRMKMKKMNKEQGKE

PITX2 = PITX2 (Homo sapiens, UniProt Q99697 72-157)

Chain of SHOX (Homo sapiens, UniProt O15266 103-189) (O15266 103-189): as the sequence (O15266 103-189 R173C) above, with C71R counted along it

Question: How did the binding signal (SHOX [1]) turn out when ACAAATTA was run?
Answer: 11.4 upbm affinity estimate (log intensity, higher = more binding, comparable within an allelic series)

Question: What about the binding signal (PAX4 [2]) of the same sequence?
Answer: 11.7 upbm affinity estimate (log intensity, higher = more binding, comparable within an allelic series)

Question: What about the binding signal (PAX4 [3]) of the same sequence?
Answer: 12.3 upbm affinity estimate (log intensity, higher = more binding, comparable within an allelic series)

Question: What about the binding signal (MSX2 [4]) of the same sequence?
Answer: 12 upbm affinity estimate (log intensity, higher = more binding, comparable within an allelic series)

Question: What about the binding signal (ALX1 [5]) of the same sequence?
Answer: 11.3 upbm affinity estimate (log intensity, higher = more binding, comparable within an allelic series)

Question: And the binding signal (ALX3 [6])?
Answer: 8.4 upbm affinity estimate (log intensity, higher = more binding, comparable within an allelic series)

Question: And the binding signal (PAX4 [7])?
Answer: 12.2 upbm affinity estimate (log intensity, higher = more binding, comparable within an allelic series)

Question: What about the binding signal (SHOX [8]) of the same sequence?
Answer: 9.08 upbm affinity estimate (log intensity, higher = more binding, comparable within an allelic series)

Question: What about the binding signal (ALX1 [9]) of the same sequence?
Answer: 10.9 upbm affinity estimate (log intensity, higher = more binding, comparable within an allelic series)

Question: What about the binding signal (PAX4 [10]) of the same sequence?
Answer: 10.5 upbm affinity estimate (log intensity, higher = more binding, comparable within an allelic series)

Question: And the binding signal (MSX2 [11])?
Answer: 13.3 upbm affinity estimate (log intensity, higher = more binding, comparable within an allelic series)

Question: And the binding signal (ALX3 [12])?
Answer: 12.2 upbm affinity estimate (log intensity, higher = more binding, comparable within an allelic series)

Question: What about the binding signal (PAX4 [13]) of the same sequence?
Answer: 11 upbm affinity estimate (log intensity, higher = more binding, comparable within an allelic series)

Question: What about the binding signal (ALX3 [14]) of the same sequence?
Answer: 10.1 upbm affinity estimate (log intensity, higher = more binding, comparable within an allelic series)

Question: And the binding signal (ALX3 [15])?
Answer: 9.54 upbm affinity estimate (log intensity, higher = more binding, comparable within an allelic series)

Question: What about the binding signal (MSX2 [16]) of the same sequence?
Answer: 12.9 upbm affinity estimate (log intensity, higher = more binding, comparable within an allelic series)

Question: What about the binding signal (PAX4 [17]) of the same sequence?
Answer: 11 upbm affinity estimate (log intensity, higher = more binding, comparable within an allelic series)

Question: What about the binding signal (ALX1 [18]) of the same sequence?
Answer: 12 upbm affinity estimate (log intensity, higher = more binding, comparable within an allelic series)

Question: What about the binding signal (ALX3 [19]) of the same sequence?
Answer: 8.51 upbm affinity estimate (log intensity, higher = more binding, comparable within an allelic series)

Question: How did the binding signal (SHOX [1]) turn out when GGAGGGAA was run?
Answer: 7.13 upbm affinity estimate (log intensity, higher = more binding, comparable within an allelic series)

Question: What about the binding signal (PRRX1 [20]) of the same sequence?
Answer: 9.41 upbm affinity estimate (log intensity, higher = more binding, comparable within an allelic series)

Question: What about the binding signal (SHOX [8]) of the same sequence?
Answer: 7.16 upbm affinity estimate (log intensity, higher = more binding, comparable within an allelic series)

Question: And the binding signal (PRRX1 [21])?
Answer: 9.45 upbm affinity estimate (log intensity, higher = more binding, comparable within an allelic series)

Question: Which binding signal (SHOX [1]) does the source give for GATATGTA here?
Answer: 8.18 upbm affinity estimate (log intensity, higher = more binding, comparable within an allelic series)

Question: And the binding signal (HOXB9 [22])?
Answer: 9.76 upbm affinity estimate (log intensity, higher = more binding, comparable within an allelic series)

Question: What about the binding signal (SHOX [8]) of the same sequence?
Answer: 7.81 upbm affinity estimate (log intensity, higher = more binding, comparable within an allelic series)

Question: For TAACAATA, which binding signal (SHOX [1]) is on record?
Answer: 8.71 upbm affinity estimate (log intensity, higher = more binding, comparable within an allelic series)

Question: What about the binding signal (HOXA7 [23]) of the same sequence?
Answer: 9.77 upbm affinity estimate (log intensity, higher = more binding, comparable within an allelic series)

Question: What about the binding signal (HOXA7 [24]) of the same sequence?
Answer: 8.92 upbm affinity estimate (log intensity, higher = more binding, comparable within an allelic series)

Question: How did the binding signal (SHOX [1]) turn out when CGCCGAGC was run?
Answer: 7.14 upbm affinity estimate (log intensity, higher = more binding, comparable within an allelic series)

Question: What about the binding signal (PAX4 [2]) of the same sequence?
Answer: 9.36 upbm affinity estimate (log intensity, higher = more binding, comparable within an allelic series)

Question: And the binding signal (PAX4 [3])?
Answer: 9.47 upbm affinity estimate (log intensity, higher = more binding, comparable within an allelic series)

Question: What about the binding signal (ALX3 [6]) of the same sequence?
Answer: 7.72 upbm affinity estimate (log intensity, higher = more binding, comparable within an allelic series)

Question: And the binding signal (PAX4 [7])?
Answer: 9.48 upbm affinity estimate (log intensity, higher = more binding, comparable within an allelic series)

Question: And the binding signal (SHOX [8])?
Answer: 7.23 upbm affinity estimate (log intensity, higher = more binding, comparable within an allelic series)

Question: And the binding signal (PAX4 [10])?
Answer: 9.31 upbm affinity estimate (log intensity, higher = more binding, comparable within an allelic series)

Question: What about the binding signal (ALX3 [12]) of the same sequence?
Answer: 7.76 upbm affinity estimate (log intensity, higher = more binding, comparable within an allelic series)

Question: And the binding signal (PAX4 [13])?
Answer: 9.32 upbm affinity estimate (log intensity, higher = more binding, comparable within an allelic series)

Question: What about the binding signal (ALX3 [14]) of the same sequence?
Answer: 7.81 upbm affinity estimate (log intensity, higher = more binding, comparable within an allelic series)

Question: And the binding signal (ALX3 [15])?
Answer: 7.74 upbm affinity estimate (log intensity, higher = more binding, comparable within an allelic series)

Question: What about the binding signal (PAX4 [17]) of the same sequence?
Answer: 9.41 upbm affinity estimate (log intensity, higher = more binding, comparable within an allelic series)

Question: And the binding signal (ALX3 [19])?
Answer: 7.79 upbm affinity estimate (log intensity, higher = more binding, comparable within an allelic series)

Question: For AATTAGGA, which binding signal (SHOX [1]) is on record?
Answer: 11.4 upbm affinity estimate (log intensity, higher = more binding, comparable within an allelic series)

Question: And the binding signal (HOXB9 [22])?
Answer: 10.3 upbm affinity estimate (log intensity, higher = more binding, comparable within an allelic series)

Question: What about the binding signal (SHOX [8]) of the same sequence?
Answer: 9.06 upbm affinity estimate (log intensity, higher = more binding, comparable within an allelic series)

Question: What about the binding signal (HOXB9 [25]) of the same sequence?
Answer: 10.2 upbm affinity estimate (log intensity, higher = more binding, comparable within an allelic series)

Question: With GCCTTGCC as the sequence, how does the binding signal (SHOX [1]) read?
Answer: 7.17 upbm affinity estimate (log intensity, higher = more binding, comparable within an allelic series)

Question: And the binding signal (MSX2 [4])?
Answer: 9.62 upbm affinity estimate (log intensity, higher = more binding, comparable within an allelic series)

Question: And the binding signal (SHOX [8])?
Answer: 7.18 upbm affinity estimate (log intensity, higher = more binding, comparable within an allelic series)

Question: What about the binding signal (MSX2 [11]) of the same sequence?
Answer: 9.57 upbm affinity estimate (log intensity, higher = more binding, comparable within an allelic series)

Question: And the binding signal (MSX2 [16])?
Answer: 9.57 upbm affinity estimate (log intensity, higher = more binding, comparable within an allelic series)

Question: CAGCGCAG was tested. Which binding signal (SHOX [1]) did it give?
Answer: 7.11 upbm affinity estimate (log intensity, higher = more binding, comparable within an allelic series)

Question: What about the binding signal (PAX4 [2]) of the same sequence?
Answer: 9.32 upbm affinity estimate (log intensity, higher = more binding, comparable within an allelic series)

Question: And the binding signal (PAX4 [3])?
Answer: 9.29 upbm affinity estimate (log intensity, higher = more binding, comparable within an allelic series)

Question: And the binding signal (PAX4 [7])?
Answer: 9.39 upbm affinity estimate (log intensity, higher = more binding, comparable within an allelic series)

Question: What about the binding signal (PITX2) of the same sequence?
Answer: 8.17 upbm affinity estimate (log intensity, higher = more binding, comparable within an allelic series)

Question: And the binding signal (SHOX [8])?
Answer: 7.22 upbm affinity estimate (log intensity, higher = more binding, comparable within an allelic series)

Question: What about the binding signal (PAX4 [10]) of the same sequence?
Answer: 9.38 upbm affinity estimate (log intensity, higher = more binding, comparable within an allelic series)

Question: What about the binding signal (PAX4 [13]) of the same sequence?
Answer: 9.36 upbm affinity estimate (log intensity, higher = more binding, comparable within an allelic series)

Question: And the binding signal (PAX4 [17])?
Answer: 9.48 upbm affinity estimate (log intensity, higher = more binding, comparable within an allelic series)

Question: GCAAATTA was tested. Which binding signal (SHOX [1]) did it give?
Answer: 11.6 upbm affinity estimate (log intensity, higher = more binding, comparable within an allelic series)

Question: And the binding signal (PAX4 [2])?
Answer: 11.6 upbm affinity estimate (log intensity, higher = more binding, comparable within an allelic series)

Question: And the binding signal (PAX4 [3])?
Answer: 12.1 upbm affinity estimate (log intensity, higher = more binding, comparable within an allelic series)

Question: And the binding signal (ALX1 [5])?
Answer: 11.2 upbm affinity estimate (log intensity, higher = more binding, comparable within an allelic series)

Question: And the binding signal (PAX4 [7])?
Answer: 11.9 upbm affinity estimate (log intensity, higher = more binding, comparable within an allelic series)

Question: What about the binding signal (SHOX [8]) of the same sequence?
Answer: 8.89 upbm affinity estimate (log intensity, higher = more binding, comparable within an allelic series)

Question: What about the binding signal (ALX1 [9]) of the same sequence?
Answer: 10.8 upbm affinity estimate (log intensity, higher = more binding, comparable within an allelic series)

Question: And the binding signal (PAX4 [10])?
Answer: 10.3 upbm affinity estimate (log intensity, higher = more binding, comparable within an allelic series)

Question: What about the binding signal (PAX4 [13]) of the same sequence?
Answer: 10.8 upbm affinity estimate (log intensity, higher = more binding, comparable within an allelic series)

Question: And the binding signal (PAX4 [17])?
Answer: 10.8 upbm affinity estimate (log intensity, higher = more binding, comparable within an allelic series)

Question: What about the binding signal (ALX1 [18]) of the same sequence?
Answer: 12 upbm affinity estimate (log intensity, higher = more binding, comparable within an allelic series)
